From the supplement of paper PMC10849652
About 7,900 targets were measured; listed, in parts, are those with a hit and a random draw of the rest. About 0.6% of all pairs of compound and target were hits.

Tests used:
Experiment in all cases: log2 fold change, soluble protein after heating vs DMSO (PISA); higher = thermal stabilisation; K562 cells, 10 uM, 30 min; active = over 0.2 and 3.5 SD of the protein, either way, in both replicates (recomputed)
[1] = compound: CS(=O)(=O)c1ccc(-c2cnc(N)c(C(=O)Nc3ccccc3)n2)cc1
In short: (§1)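 K562 cells at 2×10^6 cells/mL were given 10 μM compound for 30 min. Aliquots then went through 3 min of heating across 48°C-58°C, were pooled, and were extracted in PBS with 0.5% NP-40 at 4°C, and the supernatant after 21,000xg for 90 min was quantified by TMTpro 16plex LC-MS/MS with channel sums equalised. Thermal stability relative to control samples, from duplicates, is given as log2 fold change.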

[2] = compound: C[C@@H](Oc1cc(-c2cnn(C3CCNCC3)c2)cnc1N)c1c(Cl)ccc(F)c1Cl [crizotinib]
In short: as §1

[3] = compound: C[C@@H]1COCCN1C2=NC(=NC(=C2)C3(CC3)S(=O)(=O)C)C4=C5C=CNC5=CC=C4
In short: as §1

[4] = compound: C[C@H](C1=CC=C(C=C1)C(=O)NC2=C3C=CNC3=NC=C2)N
In short: as §1

[5] = compound: C[C@H](Nc1ncnc2nc[nH]c12)c1cc2cccc(Cl)c2c(=O)n1-c1ccccc1 [duvelisib]
In short: as §1

[6] = compound: Cc1cc(Nc2cc(CN3CCOCC3)c3nc(C)c(Cc4ccc(Cl)cc4F)n3n2)n[nH]1 [gandotinib]
In short: as §1

[7] = compound: Cc1cc(Nc2cc(N3CCN(C)CC3)nc(Sc3ccc(NC(=O)C4CC4)cc3)n2)n[nH]1 [tozasertib]
In short: as §1

[8] = compound: Cc1cc(SCc2sc(-c3ccc(C(F)(F)F)cc3)nc2C)ccc1OCC(=O)O
In short: as §1

[9] = compound: Cc1ccc(-n2nc(C(C)(C)C)cc2NC(=O)Nc2ccc(OCCN3CCOCC3)c3ccccc23)cc1 [doramapimod]
In short: as §1

[10] = compound: Cc1ccc(C(=O)N(CCCN)[C@@H](c2nc3cc(Cl)ccc3c(=O)n2Cc2ccccc2)C(C)C)cc1 [ispinesib]
In short: as §1

[11] = compound: Cc1ccc(NC(=O)c2ccc(CN3CC[C@H](N(C)C)C3)c(C(F)(F)F)c2)cc1Nc1nccc(-c2cncnc2)n1 [bafetinib]
In short: as §1

[12] = compound: Cc1cccc(CC(=O)N2CCc3c2ccc(-c2cn(C)c4ncnc(N)c24)c3F)n1
In short: as §1

[13] = compound: Cc1cn(-c2cc(NC(=O)c3ccc(C)c(Nc4nccc(-c5cccnc5)n4)c3)cc(C(F)(F)F)c2)cn1 [nilotinib]
In short: as §1

[14] = compound: Cc1nc(Nc2n[nH]c3c2CN(C(=O)N[C@H](CN(C)C)c2ccccc2)C3(C)C)c2sccc2n1
In short: as §1

[15] = compound: Cc1nc(Nc2ncc(C(=O)Nc3c(C)cccc3Cl)s2)cc(N2CCN(CCO)CC2)n1 [dasatinib]
In short: as §1

[16] = compound: Cc1ncc(-c2ccnc(Nc3ccc(S(C)(=O)=O)cc3)n2)n1C(C)C
In short: as §1

[17] = compound: Cn1cc(-c2ccc3c(c2)CCN3C(=O)Cc2cccc(C(F)(F)F)c2)c2c(N)ncnc21
In short: as §1

[18] = compound: Cn1cc(-c2ccc3nnc(C(F)(F)c4ccc5ncccc5c4)n3n2)cn1
In short: as §1

[19] = compound: Cn1cncc1[C@@](N)(c1ccc(Cl)cc1)c1ccc2c(c1)c(-c1cccc(Cl)c1)cc(=O)n2C [tipifarnib]
In short: as §1

[20] = compound: FC(F)(F)c1ccc(/C=C/c2nc(COc3ccc(CCCCn4ccnn4)cc3)co2)cc1 [mubritinib]
In short: as §1

Measured: log2 fold change

RAB5C isoform 2 (UniProt P51148)
inactive: [1] -0.015 | [2] 0.099 | [3] 0.015 | [4] -0.092 | [5] 0.011 | [6] -0.021 | [7] -0.029 | [8] 0.014 | [9] 0.013 | [10] 0.054 | [11] -0.005 | [12] -0.021 | [13] 0.019 | [14] -0.019 | [15] 0.014 | [16] -0.003 | [17] 0.043 | [18] -0.027 | [19] 0.006 | [20] 0.031

RBM4 (UniProt Q9BWF3)
Chain of UniProt Q9BWF3 (Q9BWF3 whole entry, looked up): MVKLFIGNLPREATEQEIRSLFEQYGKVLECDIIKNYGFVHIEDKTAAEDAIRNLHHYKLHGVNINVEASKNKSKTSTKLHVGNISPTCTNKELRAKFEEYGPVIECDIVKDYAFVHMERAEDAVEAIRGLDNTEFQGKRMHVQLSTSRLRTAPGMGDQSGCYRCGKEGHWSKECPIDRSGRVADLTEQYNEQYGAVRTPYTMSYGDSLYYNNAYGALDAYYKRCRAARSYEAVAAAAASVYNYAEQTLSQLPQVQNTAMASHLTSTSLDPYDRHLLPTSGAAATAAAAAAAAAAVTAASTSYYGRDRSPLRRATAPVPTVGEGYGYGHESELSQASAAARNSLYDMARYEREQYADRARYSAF
inactive: [1] -0.024 | [2] -0.04 | [3] -0.081 | [4] 0.06 | [5] -0.058 | [6] -0.037 | [7] -0.023 | [8] 0.021 | [9] 0.021 | [10] -0.094 | [11] -0.049 | [12] -0.01 | [13] -0.047 | [14] -0.095 | [15] -0.033 | [16] -0.039 | [17] -0.054 | [18] -0.063 | [19] -0.013 | [20] -0.082

RFC3 (UniProt P40938)
Chain of UniProt P40938 (P40938 whole entry, looked up): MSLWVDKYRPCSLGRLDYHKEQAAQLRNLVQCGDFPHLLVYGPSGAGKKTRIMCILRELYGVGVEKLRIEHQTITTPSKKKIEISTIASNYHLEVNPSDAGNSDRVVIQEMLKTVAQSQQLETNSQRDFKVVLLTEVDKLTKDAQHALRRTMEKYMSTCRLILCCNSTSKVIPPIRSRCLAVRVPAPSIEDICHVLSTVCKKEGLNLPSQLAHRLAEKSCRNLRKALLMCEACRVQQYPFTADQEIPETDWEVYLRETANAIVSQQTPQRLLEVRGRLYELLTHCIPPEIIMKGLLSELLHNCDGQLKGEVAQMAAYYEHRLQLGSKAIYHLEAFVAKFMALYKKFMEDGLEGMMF
inactive: [1] 0.029 | [2] 0.016 | [3] 0.163 | [4] 0.071 | [5] 0.032 | [6] -0.042 | [7] -0.004 | [8] 0.061 | [9] -0.005 | [10] 0.067 | [11] -0.035 | [12] 0.049 | [13] -0.016 | [14] -0.017 | [15] -0.032 | [16] -0.011 | [17] 0.053 | [18] -0.01 | [19] -0.051 | [20] 0.045

SEC31A (UniProt O94979)
Chain of UniProt O94979 (O94979 whole entry, looked up): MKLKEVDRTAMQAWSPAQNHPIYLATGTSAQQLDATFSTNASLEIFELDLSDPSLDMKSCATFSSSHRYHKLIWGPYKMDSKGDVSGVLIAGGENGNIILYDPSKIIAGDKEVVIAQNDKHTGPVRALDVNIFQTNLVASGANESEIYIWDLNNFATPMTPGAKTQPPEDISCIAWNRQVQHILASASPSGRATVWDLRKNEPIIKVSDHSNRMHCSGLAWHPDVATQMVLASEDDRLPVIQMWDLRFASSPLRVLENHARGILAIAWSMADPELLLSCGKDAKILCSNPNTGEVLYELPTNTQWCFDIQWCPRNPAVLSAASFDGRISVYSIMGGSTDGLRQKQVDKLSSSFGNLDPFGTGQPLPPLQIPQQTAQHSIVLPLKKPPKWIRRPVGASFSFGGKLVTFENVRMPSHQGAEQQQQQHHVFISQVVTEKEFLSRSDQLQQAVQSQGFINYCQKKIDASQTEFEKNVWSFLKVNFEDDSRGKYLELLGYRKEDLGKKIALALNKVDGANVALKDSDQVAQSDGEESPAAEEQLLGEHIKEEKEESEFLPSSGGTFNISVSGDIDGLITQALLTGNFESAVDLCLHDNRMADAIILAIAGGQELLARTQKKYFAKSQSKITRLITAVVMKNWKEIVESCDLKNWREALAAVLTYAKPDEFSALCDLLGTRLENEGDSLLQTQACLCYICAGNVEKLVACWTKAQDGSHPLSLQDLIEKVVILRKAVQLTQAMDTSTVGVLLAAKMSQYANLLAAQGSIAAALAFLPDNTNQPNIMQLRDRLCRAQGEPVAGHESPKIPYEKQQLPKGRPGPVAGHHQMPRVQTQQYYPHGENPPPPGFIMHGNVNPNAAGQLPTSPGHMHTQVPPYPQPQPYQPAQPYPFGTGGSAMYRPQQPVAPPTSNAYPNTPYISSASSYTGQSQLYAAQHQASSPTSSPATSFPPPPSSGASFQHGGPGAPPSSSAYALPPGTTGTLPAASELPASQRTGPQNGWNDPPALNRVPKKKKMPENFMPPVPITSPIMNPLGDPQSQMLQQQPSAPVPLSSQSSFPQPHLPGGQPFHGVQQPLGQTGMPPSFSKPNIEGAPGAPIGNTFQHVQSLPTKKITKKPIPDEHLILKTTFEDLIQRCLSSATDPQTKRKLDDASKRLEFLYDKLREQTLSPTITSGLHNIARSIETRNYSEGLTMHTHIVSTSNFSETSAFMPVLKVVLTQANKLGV
inactive: [1] 0.045 | [2] -0.011 | [3] 0.007 | [4] 0.084 | [5] 0.004 | [6] -0.158 | [7] 0.049 | [8] 0.064 | [9] 0 | [10] 0.034 | [11] 0.011 | [12] 0.019 | [13] -0.11 | [14] -0.042 | [15] -0.134 | [16] 0.054 | [17] -0.031 | [18] -0.057 | [19] -0.065 | [20] 0.079

REEP4 (UniProt Q9H6H4)
Chain of UniProt Q9H6H4 (Q9H6H4 whole entry, looked up): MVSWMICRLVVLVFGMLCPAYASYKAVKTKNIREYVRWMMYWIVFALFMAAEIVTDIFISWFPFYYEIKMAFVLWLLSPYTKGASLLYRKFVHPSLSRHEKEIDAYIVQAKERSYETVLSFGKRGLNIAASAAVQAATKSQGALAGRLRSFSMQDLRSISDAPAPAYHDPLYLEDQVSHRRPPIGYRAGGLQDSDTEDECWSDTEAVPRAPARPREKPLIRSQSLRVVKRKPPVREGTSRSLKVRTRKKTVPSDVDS
inactive: [1] -0.015 | [2] -0.148 | [3] -0.027 | [4] 0.02 | [5] -0.013 | [6] 0.001 | [7] -0.111 | [8] 0.02 | [9] 0.06 | [11] 0.021 | [12] 0.127 | [13] -0.017 | [14] -0.077 | [15] -0.079 | [16] 0.067 | [17] -0.052 | [18] -0.056 | [19] -0.109 | [20] -0.04
active: [10] -0.275

SHCBP1 (UniProt Q8NEM2)
active: [14] -0.459
inactive: [1] 0.092 | [2] -0.077 | [3] 0.043 | [4] 0.119 | [5] -0.021 | [6] -0.124 | [7] 0.098 | [8] 0.169 | [9] 0.02 | [10] -0.096 | [11] -0.017 | [12] 0.041 | [13] -0.207 | [15] -0.091 | [16] 0.003 | [17] 0.223 | [18] 0.004 | [19] 0.299 | [20] 0.1

RAB9A (UniProt P51151)
Chain of UniProt P51151 (P51151 whole entry, looked up): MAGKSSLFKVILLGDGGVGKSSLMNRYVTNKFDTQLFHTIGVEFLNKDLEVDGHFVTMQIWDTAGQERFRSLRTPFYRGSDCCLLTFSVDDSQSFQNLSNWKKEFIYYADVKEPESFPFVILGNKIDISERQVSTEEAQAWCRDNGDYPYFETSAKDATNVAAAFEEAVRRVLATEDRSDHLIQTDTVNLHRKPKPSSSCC
inactive: [1] 0.007 | [2] -0.119 | [3] -0.006 | [4] -0.044 | [5] 0.04 | [6] 0 | [7] 0.018 | [8] 0.016 | [9] 0.018 | [10] -0.168 | [11] -0.073 | [12] -0.021 | [13] -0.01 | [14] 0.012 | [15] 0.002 | [16] 0.002 | [17] 0.104 | [18] 0.001 | [19] 0.001 | [20] 0.002

RIOK3 (UniProt O14730)
inactive: [1] -0.004 | [2] -0.031 | [3] 0.029 | [4] -0.026 | [5] 0.034 | [6] 0.086 | [7] -0.033 | [8] -0.011 | [9] -0.019 | [10] -0.004 | [11] -0.004 | [12] -0.02 | [13] -0.017 | [14] 0.06 | [15] 0.053 | [16] -0.01 | [17] 0.018 | [18] -0.005 | [19] 0.002 | [20] 0.017

RCOR1 (UniProt Q9UKL0)
Chain of UniProt Q9UKL0 (Q9UKL0 whole entry, looked up): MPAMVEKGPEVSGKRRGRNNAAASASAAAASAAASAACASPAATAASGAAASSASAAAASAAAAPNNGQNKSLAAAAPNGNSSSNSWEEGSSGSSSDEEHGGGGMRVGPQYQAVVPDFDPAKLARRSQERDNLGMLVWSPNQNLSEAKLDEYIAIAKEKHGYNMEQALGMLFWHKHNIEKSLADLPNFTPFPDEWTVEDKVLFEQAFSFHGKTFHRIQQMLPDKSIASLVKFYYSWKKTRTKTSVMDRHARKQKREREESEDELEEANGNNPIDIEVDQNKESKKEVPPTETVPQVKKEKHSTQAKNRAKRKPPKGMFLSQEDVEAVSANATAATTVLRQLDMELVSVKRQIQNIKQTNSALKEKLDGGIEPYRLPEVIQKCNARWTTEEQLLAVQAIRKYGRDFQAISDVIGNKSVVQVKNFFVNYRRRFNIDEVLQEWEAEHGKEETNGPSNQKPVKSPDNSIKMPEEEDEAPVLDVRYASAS
inactive: [1] 0.011 | [2] -0.033 | [3] 0.095 | [4] 0.071 | [5] 0.088 | [6] -0.046 | [7] 0.005 | [8] 0.041 | [9] 0.001 | [10] -0.031 | [11] 0.011 | [12] 0.021 | [13] -0.034 | [14] -0.107 | [15] -0.063 | [16] -0.062 | [17] -0.005 | [18] 0.033 | [19] -0.087 | [20] 0.07

RARS (UniProt P54136)
Chain of UniProt P54136 (P54136 whole entry, looked up): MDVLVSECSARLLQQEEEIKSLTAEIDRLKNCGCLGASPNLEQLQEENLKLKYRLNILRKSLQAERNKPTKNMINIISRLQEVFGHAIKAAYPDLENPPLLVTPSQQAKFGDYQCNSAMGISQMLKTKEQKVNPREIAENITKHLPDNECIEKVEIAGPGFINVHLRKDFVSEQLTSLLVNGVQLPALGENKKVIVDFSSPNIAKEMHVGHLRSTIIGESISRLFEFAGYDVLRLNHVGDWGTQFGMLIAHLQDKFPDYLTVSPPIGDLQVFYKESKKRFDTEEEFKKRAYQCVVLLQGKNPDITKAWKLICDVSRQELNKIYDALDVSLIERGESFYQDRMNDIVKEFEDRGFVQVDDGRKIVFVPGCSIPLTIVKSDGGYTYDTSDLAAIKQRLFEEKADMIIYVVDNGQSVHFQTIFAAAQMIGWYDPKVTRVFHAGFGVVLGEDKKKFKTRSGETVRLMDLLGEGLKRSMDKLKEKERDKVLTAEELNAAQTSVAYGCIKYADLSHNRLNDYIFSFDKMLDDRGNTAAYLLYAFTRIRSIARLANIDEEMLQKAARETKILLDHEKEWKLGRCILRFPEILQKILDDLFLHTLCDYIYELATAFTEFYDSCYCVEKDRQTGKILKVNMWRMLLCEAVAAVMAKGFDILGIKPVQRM
active: [10] -0.398
inactive: [1] -0.001 | [2] -0.266 | [3] -0.099 | [4] 0.373 | [5] -0.069 | [6] 0.018 | [7] -0.028 | [8] 0.132 | [9] 0.184 | [11] 0.04 | [12] 0.069 | [13] -0.057 | [14] -0.021 | [15] -0.071 | [16] 0.053 | [17] -0.08 | [18] -0.125 | [19] -0.117 | [20] -0.116

RRAGB (UniProt Q5VZM2)
Chain of UniProt Q5VZM2 (Q5VZM2 whole entry, looked up): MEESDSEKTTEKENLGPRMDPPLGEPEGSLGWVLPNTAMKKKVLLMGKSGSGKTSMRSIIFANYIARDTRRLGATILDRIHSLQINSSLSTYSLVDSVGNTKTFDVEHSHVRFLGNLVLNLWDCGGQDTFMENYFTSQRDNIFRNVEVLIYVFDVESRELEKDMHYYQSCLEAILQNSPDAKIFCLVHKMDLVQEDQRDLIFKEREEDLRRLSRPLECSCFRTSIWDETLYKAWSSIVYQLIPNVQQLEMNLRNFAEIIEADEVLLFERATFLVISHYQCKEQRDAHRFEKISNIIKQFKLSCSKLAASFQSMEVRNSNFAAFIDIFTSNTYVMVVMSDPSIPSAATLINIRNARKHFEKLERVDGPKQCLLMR
inactive: [1] 0.016 | [2] -0.131 | [3] 0.01 | [4] -0.123 | [5] 0.01 | [6] -0.008 | [7] -0.007 | [8] -0.011 | [9] 0.015 | [10] -0.065 | [11] -0.079 | [12] -0.045 | [13] 0.031 | [14] -0.003 | [15] 0.041 | [16] 0.009 | [17] 0.06 | [18] 0.043 | [19] -0.025 | [20] 0.037

RETREG3 (UniProt Q86VR2)
inactive: [1] 0.016 | [2] -0.076 | [3] 0.081 | [4] 0.024 | [5] 0.005 | [6] 0.007 | [7] 0.006 | [8] 0.033 | [9] -0.052 | [11] -0.164 | [12] -0.032 | [13] 0.015 | [14] 0.003 | [15] -0.045 | [16] 0.033 | [17] -0.007 | [18] 0.11 | [19] -0.034 | [20] 0
active: [10] -0.459

ROR2 (UniProt Q01974)
Chain of UniProt Q01974 (Q01974 whole entry, looked up): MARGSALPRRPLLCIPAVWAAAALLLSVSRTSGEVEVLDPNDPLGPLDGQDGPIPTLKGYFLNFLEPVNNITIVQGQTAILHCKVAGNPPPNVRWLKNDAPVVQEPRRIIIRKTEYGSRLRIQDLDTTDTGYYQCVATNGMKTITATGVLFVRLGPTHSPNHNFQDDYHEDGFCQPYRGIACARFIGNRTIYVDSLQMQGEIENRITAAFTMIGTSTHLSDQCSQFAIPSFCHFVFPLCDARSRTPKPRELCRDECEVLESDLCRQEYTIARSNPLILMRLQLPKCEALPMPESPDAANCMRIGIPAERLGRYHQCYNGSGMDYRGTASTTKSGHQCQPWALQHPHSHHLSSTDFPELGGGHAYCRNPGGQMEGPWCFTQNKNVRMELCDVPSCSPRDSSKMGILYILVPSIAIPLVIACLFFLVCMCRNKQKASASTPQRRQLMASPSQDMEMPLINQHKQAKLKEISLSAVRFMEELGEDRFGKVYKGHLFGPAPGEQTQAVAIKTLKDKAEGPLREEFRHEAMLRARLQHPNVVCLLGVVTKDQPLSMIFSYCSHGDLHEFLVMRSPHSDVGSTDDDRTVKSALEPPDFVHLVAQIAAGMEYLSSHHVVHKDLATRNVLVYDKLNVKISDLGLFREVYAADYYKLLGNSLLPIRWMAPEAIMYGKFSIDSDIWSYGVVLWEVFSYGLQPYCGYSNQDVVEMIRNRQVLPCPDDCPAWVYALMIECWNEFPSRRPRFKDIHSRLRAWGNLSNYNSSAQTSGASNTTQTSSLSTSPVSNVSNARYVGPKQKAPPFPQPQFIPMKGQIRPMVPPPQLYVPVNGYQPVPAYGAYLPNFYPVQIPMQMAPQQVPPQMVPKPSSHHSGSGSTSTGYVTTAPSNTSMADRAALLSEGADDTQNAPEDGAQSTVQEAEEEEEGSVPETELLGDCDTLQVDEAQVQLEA
inactive: [1] 0.028 | [2] 0.007 | [3] 0.081 | [4] -0.031 | [5] 0.049 | [6] -0.007 | [7] -0.025 | [8] 0.097 | [9] -0.04 | [10] 0.083 | [11] 0.024 | [12] 0.052 | [13] 0.009 | [14] -0.105 | [15] -0.124 | [16] 0.063 | [17] 0.043 | [18] -0.041 | [19] 0.03 | [20] 0.029

RPS3 (UniProt P23396)
inactive: [1] -0.07 | [2] 0.025 | [3] -0.258 | [4] 0.203 | [5] -0.06 | [6] 0.134 | [7] 0.022 | [8] 0.045 | [9] 0.077 | [10] -0.127 | [11] 0.219 | [12] -0.004 | [13] -0.009 | [14] 0.193 | [15] 0.063 | [16] -0.056 | [17] -0.132 | [18] -0.028 | [19] 0.075 | [20] -0.045

SDHAF2 (UniProt Q9NX18)
inactive: [1] -0.042 | [2] -0.183 | [3] 0.07 | [4] -0.111 | [5] 0.082 | [6] 0.057 | [7] 0.002 | [8] -0.125 | [9] -0.051 | [10] 0.006 | [11] -0.083 | [12] 0.166 | [13] -0.02 | [14] 0.022 | [15] 0.057 | [16] -0.007 | [17] 0.056 | [18] 0.017 | [19] 0.007 | [20] 0.058

RAB3IL1 (UniProt Q8TBN0)
inactive: [1] 0.009 | [2] 0.086 | [3] 0.071 | [4] 0.031 | [5] 0.026 | [6] 0.012 | [7] 0 | [8] -0.009 | [9] -0.021 | [10] 0.04 | [11] -0.025 | [12] 0.034 | [13] -0.016 | [14] 0.012 | [15] -0.054 | [16] -0.015 | [17] -0.007 | [18] 0.002 | [19] -0.051 | [20] 0.017
